Reference: PubChem BioAssay
The other results are listed elsewhere or left out. The source made the active and inactive calls.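 How the source made its calls, unless noted: active means inhibition above the mean over all tested compounds plus 3 SD, which no compound reached; inactive means the rest.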

Key:
[1] = tested on: HIV-1 integrase (multimerization); test: stimulation of HIV-1 integrase oligomerization – biochemical, TR-FRET, counter-screen for LEDGF/p75 integration inhibitor project (AID 1053131; in the data active means activation above about 8.9%); conditions: TR-FRET HIV-1 integrase multimerization, at 7.7 µM, hits give high values
[2] = compounds disturbing TR-FRET signal readout – biochemical, HIV-1 IN multimerization, artefact control for LEDGF/p75-dependent integration inhibitor project, confirmation (AID 1053135); conditions: TR-FRET optical interference counterscreen, at 7.7 µM, hits give high values;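 further: 0% = integrase with antibodies and DMSO and 100% = antibodies without integrase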
[3] = tested on: HIV-1 integrase / human LEDGF/p75 complex; test: blockers of LEDGF/p75-dependent integrase activity – biochemical, TR-FRET, confirmation (AID 1053136; in the data active means inhibition above about 14%); conditions: TR-FRET LEDGF/p75-dependent HIV-1 integration, at 3.7 µM, hits give high values
[4] = target: Glutathione S-transferase omega-1 (Homo sapiens) (UniProt P78417); test: recombinant GSTO1 blockers, retest – biochemical, fluorescence polarization, triplicate, counter-screen for RBBP9 inhibitor project, confirmation (AID 2176;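 active means inhibition above the primary screen's cutoff, its mean inhibition plus 3 SD, cut at about 35% in these data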;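 further: loss of polarization as inhibitors block binding of rhodamine sulfonate ester activity probe; 0% = GSTO1 with DMSO and 100% = wells lacking GSTO1 enzyme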); conditions: recombinant GSTO1, probe fluorescence polarization; at 5.96 µM; hits give high values
Chain of Glutathione S-transferase omega-1 (Homo sapiens) (P78417 whole entry, looked up): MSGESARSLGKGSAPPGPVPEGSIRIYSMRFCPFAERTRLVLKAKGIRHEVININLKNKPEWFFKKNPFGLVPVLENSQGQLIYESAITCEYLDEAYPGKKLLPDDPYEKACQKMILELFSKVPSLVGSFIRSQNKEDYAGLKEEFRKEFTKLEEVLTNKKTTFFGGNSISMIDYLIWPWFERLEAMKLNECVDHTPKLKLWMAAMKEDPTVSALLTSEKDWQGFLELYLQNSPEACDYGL

[5] = target: Protein-arginine deiminase type-4 (Homo sapiens) (UniProt Q9UM07); test: protein arginine deiminase 4 blockade, retest – biochemical, fluorescence polarization, confirmation (AID 488796;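 active means mean inhibition across replicates above the hit cutoff set by the earlier primary screen, cut at about 15% in these data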;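 further: inhibitors block active-site labeling by the probe so polarization falls; 0% = PAD4 with probe and DMSO and 100% = probe without PAD4 enzyme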); conditions: recombinant PAD4, RCA probe fluorescence polarization; at 6.36 µM; hits give high values
Chain of Protein-arginine deiminase type-4 (Homo sapiens) (Q9UM07 whole entry, looked up): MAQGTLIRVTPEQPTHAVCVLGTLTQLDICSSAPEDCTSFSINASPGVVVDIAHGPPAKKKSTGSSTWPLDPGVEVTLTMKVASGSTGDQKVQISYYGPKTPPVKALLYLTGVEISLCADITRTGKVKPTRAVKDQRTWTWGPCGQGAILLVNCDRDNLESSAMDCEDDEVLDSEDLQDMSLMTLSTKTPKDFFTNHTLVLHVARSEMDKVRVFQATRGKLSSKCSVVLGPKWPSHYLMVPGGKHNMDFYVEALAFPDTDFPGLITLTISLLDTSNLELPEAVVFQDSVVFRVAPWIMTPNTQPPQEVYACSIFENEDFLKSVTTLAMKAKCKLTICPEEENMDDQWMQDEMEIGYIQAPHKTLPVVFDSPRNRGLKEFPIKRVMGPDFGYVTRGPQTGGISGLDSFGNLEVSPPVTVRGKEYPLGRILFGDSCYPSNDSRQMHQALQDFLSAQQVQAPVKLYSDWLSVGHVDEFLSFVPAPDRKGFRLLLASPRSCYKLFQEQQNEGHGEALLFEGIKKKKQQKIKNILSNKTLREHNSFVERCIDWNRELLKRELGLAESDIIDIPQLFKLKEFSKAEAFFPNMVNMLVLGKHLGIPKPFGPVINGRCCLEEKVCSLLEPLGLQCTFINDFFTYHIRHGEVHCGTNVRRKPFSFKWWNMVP

[6] = target: Serine protease HTRA1 (Homo sapiens) (UniProt Q92743); test: confirming inhibition of human HTRA1 – biochemical, fluorescence polarization, confirmation (AID 540248;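 active means mean inhibition over three repeats above a set limit taken from the earlier primary screen, cut at about 37% in these data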;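 further: 0% = HTRA1 with DMSO and 100% = wells lacking HTRA1; inhibitors block probe binding so polarization drops and inhibition rises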); conditions: recombinant HTRA1, FP-rhodamine activity-based probe, at 5.96 µM, hits give high values
[7] = target: (Lyso)-N-acylphosphatidylethanolamine lipase (Mus musculus) (UniProt Q8VD66); test: mouse ABHD4 hydrolase blockers, triplicate – biochemical, fluorescence polarization, confirmation (AID 720658;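 active means mean inhibition across replicates above the hit cutoff set in the primary screen, cut at about 30% in these data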;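 further: 0% = wild-type ABHD4 with DMSO and 100% = catalytically dead S159A mutant with DMSO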); conditions: purified mABHD4, FP-Rh probe fluorescence polarization; at 8.92 µM; hits give high values
Chain of (Lyso)-N-acylphosphatidylethanolamine lipase (Mus musculus) (Q8VD66 whole entry, looked up): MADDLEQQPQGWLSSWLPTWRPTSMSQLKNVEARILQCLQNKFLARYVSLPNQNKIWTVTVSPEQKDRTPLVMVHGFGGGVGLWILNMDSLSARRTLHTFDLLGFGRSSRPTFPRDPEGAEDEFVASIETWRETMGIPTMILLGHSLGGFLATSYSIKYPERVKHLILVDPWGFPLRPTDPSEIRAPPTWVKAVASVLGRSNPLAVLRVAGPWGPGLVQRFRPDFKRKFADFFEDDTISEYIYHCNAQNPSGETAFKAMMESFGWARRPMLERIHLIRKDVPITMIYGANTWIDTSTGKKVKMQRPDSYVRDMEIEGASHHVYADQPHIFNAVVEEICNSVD

[8] = target: Bcl-2-like protein 1 (Homo sapiens) (UniProt Q07817); test: Bcl-xL BH3-peptide displacement, hit confirmation – biochemical, fluorescence polarization, counter-screen for MCL1 inhibitor project (AID 2166;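 active means inhibition above a cutoff equal to the mean inhibition of all tested compounds plus 3 SD, cut at about 30% in these data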); conditions: GST-Bcl-xL / FITC-Bim BH3 peptide FP binding; at 10.9 µM; hits give high values
Chain of Bcl-2-like protein 1 (Homo sapiens) (Q07817 whole entry, looked up): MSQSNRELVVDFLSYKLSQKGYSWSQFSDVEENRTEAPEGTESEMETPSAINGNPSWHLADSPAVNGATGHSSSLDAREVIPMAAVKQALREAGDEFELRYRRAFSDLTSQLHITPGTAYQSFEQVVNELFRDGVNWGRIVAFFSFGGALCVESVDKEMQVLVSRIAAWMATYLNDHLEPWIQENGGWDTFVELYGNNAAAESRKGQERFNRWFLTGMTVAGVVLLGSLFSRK

[9] = target: Induced myeloid leukemia cell differentiation protein Mcl-1 (Homo sapiens) (UniProt Q07820); test: MCL1-BIM peptide interaction disruptors – biochemical, fluorescence polarization, triplicate, confirmation (AID 2168;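 active means inhibition above the average of all tested compounds plus 3 SD, cut at about 40% in these data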;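 further: 0% = DMSO wells and 100% = unlabeled Bim-BH3 control peptide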); conditions: GST-MCL1 / FITC-Bim-BH3 fluorescence polarization; at 10.9 µM; hits give high values
Chain of Induced myeloid leukemia cell differentiation protein Mcl-1 (Homo sapiens) (Q07820 whole entry, looked up): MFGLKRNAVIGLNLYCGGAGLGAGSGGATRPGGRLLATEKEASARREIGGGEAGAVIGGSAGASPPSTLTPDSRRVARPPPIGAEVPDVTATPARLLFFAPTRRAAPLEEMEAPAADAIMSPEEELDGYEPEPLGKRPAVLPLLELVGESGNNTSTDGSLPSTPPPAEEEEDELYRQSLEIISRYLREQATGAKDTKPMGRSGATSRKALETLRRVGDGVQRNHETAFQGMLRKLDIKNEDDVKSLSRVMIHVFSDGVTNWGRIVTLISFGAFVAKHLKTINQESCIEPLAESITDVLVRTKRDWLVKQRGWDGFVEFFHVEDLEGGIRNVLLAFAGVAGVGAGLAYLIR

[10] = BSA probe fluorescence interference – biochemical, TAMRA-labeled BSA, counter-screen for TCR-CD3 interaction inhibitor project (AID 652035; in the data active means inhibition above about 23%;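 further: 0% = buffer low control and 100% = reference high control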); conditions: TAMRA-labeled BSA probe fluorescence counterscreen; at 9.4 µM; hits give high values
[11] = tested on: T-cell receptor (TCR)-CD3 interaction, human; test: blockers of TCR binding to CD3 – biochemical, fluorescence, TAMRA-labeled TCR probe, confirmation (AID 652036; in the data active means inhibition above about 19%); conditions: TAMRA-labeled TCR probe fluorescence binding assay; at 9.4 µM; hits give high values
[12] = target: Platelet-activating factor acetylhydrolase (Homo sapiens) (UniProt Q13093); test: inhibition of plasma PAF acetylhydrolase – biochemical, fluorescence polarization, human, confirmation (AID 463230;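 active means mean inhibition of the triplicate above the hit cutoff set for the earlier primary screen, cut at about 25% in these data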;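 further: 0% = enzyme with DMSO and 100% = wells lacking pPAFAH enzyme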); conditions: recombinant pPAFAH, FP-Rh probe fluorescence polarization; at 3.39 µM; hits give high values
Chain of Platelet-activating factor acetylhydrolase (Homo sapiens) (Q13093 whole entry, looked up): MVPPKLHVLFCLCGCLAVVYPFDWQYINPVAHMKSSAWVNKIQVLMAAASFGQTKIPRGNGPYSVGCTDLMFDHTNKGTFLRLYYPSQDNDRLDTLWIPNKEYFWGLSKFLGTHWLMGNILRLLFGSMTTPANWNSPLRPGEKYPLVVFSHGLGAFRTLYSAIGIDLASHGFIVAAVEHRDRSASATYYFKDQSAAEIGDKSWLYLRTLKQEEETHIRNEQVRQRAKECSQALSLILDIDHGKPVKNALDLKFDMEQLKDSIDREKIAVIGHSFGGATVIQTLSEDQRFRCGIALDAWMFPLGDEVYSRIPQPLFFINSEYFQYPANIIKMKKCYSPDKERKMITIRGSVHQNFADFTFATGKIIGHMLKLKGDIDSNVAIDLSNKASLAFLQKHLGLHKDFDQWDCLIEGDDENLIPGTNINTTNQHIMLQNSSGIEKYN

[13] = reduced OD of T4-infected AddAB+ E. coli – absorbance, E. coli V3065, T4 phage, triplicate, AddAB inhibitor project, confirmation (AID 488942;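 active means mean inhibition above a set limit taken from the earlier primary screen, cut at about 13% in these data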;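 further: higher means less bacterial growth since AddAB block lets phage replicate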); conditions: E. coli V3065 expressing H. pylori AddAB, at 11.9 µM, hits give high values, T4 phage with gene 2 nonsense mutations
[14] = reduced OD of phage-infected RecBCD+ V66 E. coli – absorbance, mutant T4 phage, counter-screen for AddAB inhibitor project (AID 488955;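 active means mean inhibition above the mean of solvent-only control wells plus 3 SD, cut at about 4% in these data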;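 further: optical density read after an 18 h incubation at 37 °C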); conditions: OD growth, at 11.9 µM, hits give high values
[15] = bacterial growth inhibitors – absorbance, counter-screen for AddAB inhibitor project, confirmation (AID 488956; in the data active means inhibition above about 25%); conditions: bacterial viability, absorbance (AddAB counterscreen); at 11.9 µM; hits give high values
[16] = reduced OD of V66 E. coli with T4 gene 2 phage – absorbance, RecBCD inhibitor project, confirmation (AID 651982;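 active means mean inhibition over triplicates exceeding the hit threshold derived in the original primary screen, cut at about 11% in these data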); conditions: E. coli V66 + T4 2- phage, growth OD; at 11.9 µM; hits give high values
[17] = bacterial growth inhibition – absorbance, high throughput, counter-screen for RecBCD inhibitor project (AID 651983; in the data active means inhibition above about 20%;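 further: E. coli strain V66 grown with compound alone and no phage infection; 0% = bacteria with DMSO vehicle only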); conditions: E. coli viability, absorbance (OD) growth; at 11.9 µM; hits give high values
[18] = reduced optical density, T4-challenged addAB+ bacteria – absorbance, E. coli V3065, T4 phage, counter-screen for RecBCD inhibitor project, confirmation (AID 651984;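 active means mean inhibition above the solvent-only control wells' mean plus 3 SD, cut at about 22% in these data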;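 further: higher means less bacterial growth from phage killing when AddAB is blocked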); conditions: E. coli expressing H. pylori AddAB + T4 phage, OD growth; at 11.9 µM; hits give high values; gene 2 mutant T4, recBCD-deleted host
[19] = tested on: Fam108b (Abhd17b) serine hydrolase [Mus musculus]; test: inhibition of Fam108b (Abhd17b) hydrolase – biochemical, fluorescence polarization, triplicate, counter-screen for RBBP9 inhibitor project, confirmation (AID 1978;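 active means inhibition above a limit from the primary screen, the mean over all compounds plus 3 SD, cut at about 19% in these data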;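 further: 0% = median of active Fam108b wells and 100% = catalytically dead S170A mutant; inhibitors free the probe so polarization falls as inhibition rises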); conditions: recombinant Fam108b, FP-Rh probe fluorescence polarization; at 9.51 µM; hits give high values
[20] = target: Peroxisome proliferator-activated receptor gamma (Homo sapiens) (UniProt P37231); test: retested PPARg-SRC-2 recruitment enhancers – biochemical, HTS, confirmation (AID 1297; in the data active means activation above about 22%;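 further: 0% = vehicle alone and 100% = reference agonist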); conditions: biochemical SRC-2 recruitment by PPARgamma; at 8 µM; hits give high values
Chain of Peroxisome proliferator-activated receptor gamma (Homo sapiens) (P37231 whole entry, looked up): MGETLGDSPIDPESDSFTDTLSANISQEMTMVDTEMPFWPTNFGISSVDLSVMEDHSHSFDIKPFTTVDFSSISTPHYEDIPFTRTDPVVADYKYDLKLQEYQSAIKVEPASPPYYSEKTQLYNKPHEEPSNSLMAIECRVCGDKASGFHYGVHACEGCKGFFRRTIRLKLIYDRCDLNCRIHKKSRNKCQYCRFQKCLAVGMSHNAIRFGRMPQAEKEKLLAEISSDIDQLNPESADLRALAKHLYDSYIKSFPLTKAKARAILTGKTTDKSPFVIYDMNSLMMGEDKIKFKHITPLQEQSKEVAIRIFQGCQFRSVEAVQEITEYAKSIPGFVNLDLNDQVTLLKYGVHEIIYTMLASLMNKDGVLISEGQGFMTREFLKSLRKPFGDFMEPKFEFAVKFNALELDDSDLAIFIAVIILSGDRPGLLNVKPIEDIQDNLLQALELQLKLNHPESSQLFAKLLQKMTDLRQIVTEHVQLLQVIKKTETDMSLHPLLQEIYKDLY

[21] = target: Peroxisome proliferator-activated receptor gamma (Homo sapiens) (UniProt P37231); test: retest of SRC-1 recruitment enhancers for PPARgamma – biochemical, confirmation (AID 1300; in the data active means activation above about 20%;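 further: 0% = vehicle wells and 100% = reference agonist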); conditions: PPARgamma–SRC-1 coactivator recruitment biochemical assay; at 8 µM; hits give high values
[22] = target: Peroxisome proliferator-activated receptor gamma (Homo sapiens) + Nuclear receptor coactivator 3 (Homo sapiens) (UniProt P37231+Q9Y6Q9); test: agonists promoting SRC-3 binding to PPARgamma – biochemical, confirmation (AID 1301; in the data active means activation above about 24%;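 further: 0% = vehicle wells and 100% = reference agonist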); conditions: biochemical PPARgamma-SRC-3 coactivator recruitment, agonist mode; at 8 µM; hits give high values
Chain of Peroxisome proliferator-activated receptor gamma (Homo sapiens) + Nuclear receptor coactivator 3 (Homo sapiens) (P37231 whole entry, looked up): as above
Chain of Peroxisome proliferator-activated receptor gamma (Homo sapiens) + Nuclear receptor coactivator 3 (Homo sapiens) (Q9Y6Q9 whole entry, looked up): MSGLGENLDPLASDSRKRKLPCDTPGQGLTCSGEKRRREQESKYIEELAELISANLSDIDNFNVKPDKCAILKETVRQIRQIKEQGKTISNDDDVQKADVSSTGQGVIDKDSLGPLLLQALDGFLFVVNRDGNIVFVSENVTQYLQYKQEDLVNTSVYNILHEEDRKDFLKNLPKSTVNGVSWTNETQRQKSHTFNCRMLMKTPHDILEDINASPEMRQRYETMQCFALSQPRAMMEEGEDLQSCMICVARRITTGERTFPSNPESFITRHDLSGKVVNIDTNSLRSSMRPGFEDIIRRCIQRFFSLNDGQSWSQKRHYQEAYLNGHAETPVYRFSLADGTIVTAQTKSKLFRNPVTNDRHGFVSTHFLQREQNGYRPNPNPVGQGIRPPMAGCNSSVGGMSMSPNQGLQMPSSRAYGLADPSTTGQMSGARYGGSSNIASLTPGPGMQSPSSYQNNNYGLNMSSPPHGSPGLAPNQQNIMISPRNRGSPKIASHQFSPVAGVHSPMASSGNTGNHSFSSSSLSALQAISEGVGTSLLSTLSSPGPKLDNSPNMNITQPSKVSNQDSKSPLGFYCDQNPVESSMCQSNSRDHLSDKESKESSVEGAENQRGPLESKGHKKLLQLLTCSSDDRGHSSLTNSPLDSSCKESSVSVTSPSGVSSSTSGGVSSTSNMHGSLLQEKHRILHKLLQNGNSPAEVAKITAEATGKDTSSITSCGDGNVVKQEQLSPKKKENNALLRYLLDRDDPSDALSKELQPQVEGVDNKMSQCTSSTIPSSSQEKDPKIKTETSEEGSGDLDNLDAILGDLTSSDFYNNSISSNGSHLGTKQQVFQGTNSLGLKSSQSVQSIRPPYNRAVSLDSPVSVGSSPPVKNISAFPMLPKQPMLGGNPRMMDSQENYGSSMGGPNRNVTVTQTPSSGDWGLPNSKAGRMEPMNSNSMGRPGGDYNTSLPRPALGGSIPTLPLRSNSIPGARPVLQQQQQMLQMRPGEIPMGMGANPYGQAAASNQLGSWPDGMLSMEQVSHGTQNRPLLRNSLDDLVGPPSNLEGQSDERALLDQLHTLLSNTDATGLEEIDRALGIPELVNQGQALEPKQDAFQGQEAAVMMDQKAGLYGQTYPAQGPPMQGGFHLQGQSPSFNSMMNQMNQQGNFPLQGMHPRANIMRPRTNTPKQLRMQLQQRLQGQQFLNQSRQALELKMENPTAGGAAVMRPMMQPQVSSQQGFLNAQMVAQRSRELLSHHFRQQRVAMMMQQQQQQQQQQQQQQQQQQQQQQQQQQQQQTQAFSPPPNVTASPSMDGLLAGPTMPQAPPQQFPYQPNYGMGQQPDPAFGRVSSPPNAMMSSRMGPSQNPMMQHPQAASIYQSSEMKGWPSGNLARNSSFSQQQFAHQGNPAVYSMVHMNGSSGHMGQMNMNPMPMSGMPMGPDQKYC

COc1cc(-c2nnc(NC(=O)CS(=O)(=O)c3ccc(Cl)cc3)o2)cc(OC)c1OC
inactive: activation [1] 0.46% | inhibition [2] -2.3% | inhibition [3] 4.63%

O=C(COC(=O)CCC(=O)c1cccs1)NCc1ccco1
inactive: inhibition [2] -58.1%
active: activation [1] 11.5% | inhibition [3] 19.2%

CCN(CC)CCOc1ccc2c(c1)C(=NNC(=O)c1ccccn1)c1cc(OCCN(CC)CC)ccc1-2
inactive: activation [1] 2.34% | inhibition [2] -8.61% | inhibition [3] 6.51%

Clc1ccc(C2=CSC3=Nc4cccc5cccc(c45)N23)cc1
active: inhibition [4] 85.1% | inhibition [7] 37.5% | inhibition [3] 24.5%
inactive: inhibition [5] -2.56% | inhibition [6] 13.7% | activation [1] 2.48% | inhibition [2] -8.94%

CN(C(=O)COC(=O)c1cc(-c2ccco2)nc2ccccc12)C1CCS(=O)(=O)C1 (stereo unspecified)
active: inhibition [8] 34.6% | inhibition [9] 95.6% | inhibition [4] 38.5% | inhibition [11] 28.1% | activation [1] 24.1% | inhibition [3] 53.3%
inactive: inhibition [10] 3.94% | inhibition [2] -121%

Cc1c(CC(=O)N2CCN(C(=O)C3COc4ccccc4O3)CC2)c(=O)oc2c(O)c(O)ccc12 (stereo unspecified)
active: inhibition [8] 69.1% | inhibition [9] 89% | inhibition [12] 78.1% | inhibition [6] 88.8% | inhibition [11] 60.5% | activation [1] 16.8% | inhibition [3] 86.8%
inactive: inhibition [10] -7.93% | inhibition [7] 16% | inhibition [2] -84.6%

CN(C)[C@@H]1C(=O)C(C(N)=O)=C(O)[C@@]2(O)C(=O)C3=C(O)c4c(O)ccc(Cl)c4[C@@H](O)[C@H]3C[C@@H]12
active: inhibition [13] 102% | inhibition [14] 100% | inhibition [15] 101% | inhibition [16] 102% | inhibition [17] 104% | inhibition [18] 102%
inactive: inhibition [4] 24.2% | inhibition [12] -0.22% | inhibition [10] -3.91% | inhibition [11] 1.29% | inhibition [7] 17.2% | activation [1] 6.8% | inhibition [2] -24.2% | inhibition [3] 1.42%

COc1cc(/C=C2\CCCc3c2nc2ccccc2c3C(=O)O)cc(Cl)c1O
inactive: activation [1] -1.15% | inhibition [2] 5.85% | inhibition [3] -2.25%

CCn1nc(C)c(CN2CCN(Cc3ccc(OC)c(C)c3C)C(CCO)C2)c1C (stereo unspecified)
inactive: activation [1] -0.07% | inhibition [2] 0.39% | inhibition [3] -3.09%

Nc1ccc2nc3c(=O)[nH]c(=S)[nH]c3nc2c1
active: inhibition [19] 44.2% | inhibition [4] 62% | inhibition [12] 32.2% | inhibition [5] 45.3% | inhibition [11] 120% | inhibition [7] 53.5% | activation [1] 48.6% | inhibition [3] 83%
inactive: inhibition [10] 10.6% | inhibition [2] -245%

COCCn1nnnc1C(c1cc2ccc(OC)cc2[nH]c1=O)N1CCc2ccccc2C1 (stereo unspecified)
inactive: activation [1] 0.07% | inhibition [2] -0.28% | inhibition [3] 0.92%

C[C@H]([C@@H](O)[C@@H](O)[C@@H](C)C(C)(C)C)[C@H]1CC[C@H]2C3CC[C@H]4C[C@H](OS(=O)(=O)O)[C@@H](OS(=O)(=O)O)C[C@]4(C)[C@H]3CC[C@]12C (stereo partly specified)
inactive: activation [1] -1.87% | inhibition [2] 6.58%
active: inhibition [3] 32.4%

CCOC(=O)/C(C#N)=C\c1c(C)cc(C)c(COC(C)=O)c1C
inactive: activation [1] 0.2% | inhibition [2] -1.03% | inhibition [3] 3.21%

CN(C)c1ccc(N/C=C/C(=O)C(F)(F)F)cc1
active: activation [1] 14.5%
inactive: activation [20] 21.7% | activation [21] 15.3% | activation [22] 12.7% | inhibition [4] 6.83% | inhibition [12] -0.71% | inhibition [5] 1.99% | inhibition [6] 5.14% | inhibition [10] 0.92% | inhibition [11] 2.09% | inhibition [7] 2.7% | inhibition [2] -51.7% | inhibition [3] 0%

CCOC(=O)c1c(C)oc2cc(Sc3ccccc3)c(O)c(O)c12
inactive: inhibition [4] 5.29% | activation [1] 0.78% | inhibition [2] -2.84% | inhibition [3] -5.02%

O=C(NC1CCCCC1)N1CCc2[nH]c3ccccc3c2C1
inactive: activation [1] 1.36% | inhibition [2] -6.83% | inhibition [3] 2.35%

CCOc1cccc(=O)c2c(C)n(CC3CCCO3)c(C)c12 (stereo unspecified)
inactive: activation [1] 2.93% | inhibition [2] -10.4% | inhibition [3] 4.91%

Cn1c(SCc2nc3ccccc3s2)nnc1-c1ccc2c(c1)OCO2
inactive: activation [1] 0.47% | inhibition [2] -2.33% | inhibition [3] -2.11%

O=C1OC(/C=C/c2ccccc2)=NC/1=C/c1ccco1
inactive: activation [1] -0.93% | inhibition [2] 4.71% | inhibition [3] -2.29%

Oc1ccc(N=Cc2sc3ccccc3c2Cl)cc1
active: inhibition [6] 50.3% | activation [1] 10.4% | inhibition [3] 55.2%
inactive: inhibition [4] 12.2% | inhibition [5] 3% | inhibition [10] 13.2% | inhibition [11] 7.56% | inhibition [7] -6.63% | inhibition [2] -37.1%
